Screen size: about 53,000 sequences; about 3,700 (7%) were called active. The full list was thinned out, with actives kept by preference. Values without a mark were called inactive.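 How the source made its calls: active means gene knockdowns whose robust z-score for IL-1 alpha signal is at least 2 or at most -2, so actives lie on both sides; inactive means the rest.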

The nature of the experiment: Components of the Cytosolic LPS Sensing Pathway: Gene Identification via Genome-wide siRNA Screen.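 Further: robust z of the log signal after scaling to non-targeting control siRNA wells of the plate.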 Particulars: RAW264.7 macrophages, IL-1a HTRF, actives lie on both sides, screened at 100 nM (by protocol), cells primed 5 h with Pam3CSK4 first. The gist of the method: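 Cells (RAW264.7, 1×10^4 per well) were transfected with siRNA at 100 nM and cultured 48h at 37 degrees C. Pam3CSK4 was added for 5 hours; LipidA transfection followed for 24 hour. IL-1a was then measured by HTRF.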
(TR-FRET usually uses a lanthanide donor and a delayed reading to cut background.)
As to GGUUCAGACACCACUUCAGTT against Bgn, the z-score is 2.56 (active).

Take GGAGAACUUCAACAAUGUCTT against Tesc: the z-score is 0.46.

On to GCGGAGUCUUUGGCUUAGATT against Lratd2, for which the z-score is 1.03.

In the case of CGCGGAGGUCUCUCUUAUUTT against Prss39, the z-score was 2.22 (active). As for CGAUUUCAUCGAACACUUCTT against Ccnd1, the figure is 1.37; as for GGAACAGGACAAUGACAGUTT against Gzme, 1.43; as for CCUUCUAGUGCAUCAGUGGTT against Olfr890, -0.508. GGAGCAUAUAUAGAAUUAGTT against Mrps22: the z-score was 3.01 (active).

Turning to CCUAGUCAUAUUCUACAGUTT against Iqca1l, the z-score is 0.77.

As for GGAACUUGAAAUCGUAAUUTT against Magohb, the z-score was -0.121. Next, GGGAAGAAGAUGGAAUUUATT against Smoc1: 1.22; GGCUGAUCUCUUUUGCCAGTT against Reg2: 0.00409.

With GGUGCAGUUGAACUUCUACTT against Dnajc1, the z-score is 2.26 (active). Next, CCUUUGGUGAAGCCUGGAUTT against Kiss1: -0.0609; CGAAUUGAAUUCUACGAACTT against Pmm2: 0.252.

For GCUCAGAAUAUCACAUCAATT against Ppm1b, the z-score was -1.59. As for CGCAGUCCUUGACAUUAAATT against Rab3a, the figure is 0.0328. As for CCCUCAUUGUAACCUUAACTT against Olfr792, the figure is -2.27 (active). As for CGUUAGCAUCAGGUCAAGUTT against Zfp251, the figure is -0.323; as for GGCUGUCACUUUAUAGGCATT against Wrnip1, -0.862.

As to GGCUCAAAGUUUUCAGAGATT against Kctd14, the z-score is -0.0155. As to GGGCCAAGUUCCGAAAGAATT against Dmbx1, the z-score is -0.443.

GCUUUUGAUCCACAGAUUUTT against Prss33: the z-score was 0.372.

In the case of GGAUGACUUGAUUAUCUUUTT against Adrm1, the z-score was 0.603. As for GGUUUUCUCGCUCAGACCATT against Wt1, the figure is 0.352; as for GGCGAAGGGCAAGAAUAAATT against Hes1, 2.16 (active).

As to GGCCCAACCUUGGAUCUUUTT against Nudt22, the z-score was 0.751. In the case of GGACUUAUUUCUUUAAGGATT against Mmp17, the z-score was -0.567.

Turning to GGAAGACUAGGAGAGACGGTT against Pqlc3, the z-score is -0.739.

For CCCGGAGUGGUCAGAAGUATT against Mapkapk2, the z-score was -0.376. As for GCCCAUUGUUACCUUGUACTT against Klb, the figure is -2.06 (active); as for CCGGGUCAUUAUCUAUCAATT against Puf60, -0.383.

Consider CCUACCAAAACGACUAUAUTT against Pnma3, for which the z-score is -1.29. As for GCCAAACACUCGACUCUAATT against Gm11733, the figure is -0.823. GGCCAAAUGACUGAGAUUGTT against Rcan3: the z-score is 1.35. Take GGUGGAAGGCUUUUUCUACTT against Olfr1104: the z-score was 1.63. As for CGUGGUUGAACUUUGUCCGTT against C1qtnf12, the figure is -0.569. GCACCCUACCUGCUAAUGUTT against Slitrk1: the z-score was 3.59 (active). As for GGAGACAAAGCAUUAUCUATT against Usp33, the figure is -0.366; as for CCAAAUAUCCGGCCAUGACTT against Lgals6, -0.877. On to GGAAAAGCUCAAUGUCCUCTT against Tex13b, for which the z-score was -0.141.

CCUUCUCCUCGUGCAAGUATT against Cort: the z-score is 2.05 (active). Turning to GGAUGAGUACACUGAAAGCTT against Nvl, the z-score was 0.544. For the sequence CCUACUUACUCCUGUAUAATT against Adam3, the z-score was 1.77. Next, CCAUUACAUCCAUUUGAUUTT against Cfap206: 0.328; GGAUAUGCCUCCCUUGAUGTT against Gstt3: -2.4 (active). Next, GGCUGUUUUACAUCAUCCCTT against Ust: -0.227; GGUCAUUGAUCUCAGCAACTT against Optc: -0.427; CCUCAUAUAUCCCUAAUUATT against Camk1g: -0.982. As for GGUCUUCAUGGUCAAAGUGTT against Fzd10, the figure is 2.11 (active); as for “GGAAAACAAGACUUCAAUCTT against Gypa”, 0.369; as for GCGGGACUGACCUCUUAAUTT against Guk1, -0.244.

For the sequence GGAUGUCUAACCCAAAUAGTT against Ly6e, the z-score was 2.74 (active).

Regarding GCUGUAAGCCAAUUAACAUTT against Emp1, the z-score was 1.06. Next, GGACUUCAACUUGAUGGAGTT against Add2: 2.02 (active).

On to GCCAAGACCUAUGAGUAUATT against Naaladl1, for which the z-score was 1.33.

In the case of CCUAAAGUCUCUGAAUCAGTT against Fyb, the z-score is 0.45. As for CCACACUUUUCAGUAUAAUTT against Lin54, the figure is 0.897; as for GGAAAAAGCUGUGAUACUUTT against Hspbap1, -0.895. Take GGCUUUGGCGAUAAGACAUTT against Glud1: the z-score is 2.29 (active).

For the sequence GGGUGAAUUCUGUCUAUGUTT against Far1, the z-score is 0.0586. As for GGACUAUGUCUUUGACAAATT against Cdyl2, the figure is -0.133. Next, GCUGGGCUACAAUACAUAUTT against Fgf3: -0.0573. Turning to GGAAAAAUUUAGACAGCACTT against Csrp2, the z-score is 0.132.

Turning to GGCAAUUUCUAAACAGGGATT against Atp6v1f, the z-score was -2.01 (active). Regarding GCCUCAUUUGAUCAAUGUCTT against Actr2, the z-score was 1.86. As for CGUUUUCAGAGAUGUGCGCTT against Cmtm5, the z-score is -1.

As for CCCUGGACUAAGGAUCACCTT against Cops5, the z-score is -1.2. Take GGUCUGGUGUUGUAGGAUATT against Map1lc3b: the z-score is 2.71 (active). As for CCAAGGGUUGCUUCGAGCATT against Upk1a, the figure is -0.489. For the sequence GGCUACAAAGGAGUUCCUATT against Sgf29, the z-score was 0.516. Next, GCUACUCAGUCUUUACUAUTT against Telo2: -2.14 (active); CGAGAGCUAAAAAGAGUAATT against Chd1: 0.42.

For the sequence GGUGGACAAGGAGAGGACUTT against H2-Q1, the z-score is 0.109.

On to GGGCAUAUGAGAUUUAUUATT against Trappc2, for which the z-score is -0.423. GGCUAUGCACUACUCAUUGTT against Galk1: the z-score is -0.607. Next, GGACUUCUUCUAUUUCAUATT against Fam20a: -0.986. GGAAAGCUCAAUUGGUUCGTT against Nup85: the z-score is -2.27 (active).

With UGGCAAGAUUGAAACCAUATT against Hnrnpa3, the z-score was -1.61.
